# Source: PubChem
# FBA Mtb inh = inhibitors of M. tuberculosis fructose-bisphosphate aldolase | purified M. tuberculosis FBA, fluorescence read-out | AID 588726 | P9WQA3 | 2.3% of 360,000 active | inhibition, % at 1 µM; in the data active = inhibition above about 27%
# Mtb betalactam = beta-lactam sensitization of Mtb H37Rv. M. tuberculosis H37Rv growth with meropenem, percent inhibition. inhibition, % at 25 µM. 0.27% of 330,000 active. AID 434955; call rule not given here;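 note: growth measured after seven days incubation then overnight dye step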
# RecA splice inh = Mtb RecA intein splicing inhibition; 0.75% of 290,000 active; cell-free RecA intein splicing, fluorescence; AID 2221; inhibition, % (no concentration beside the values); in the data active = inhibition above about 30%; inconclusive = no clear call, values can overlap the other calls
# GDH-TPI counter = counter-screen for M. tuberculosis FBA inhibitors: GDH-TPI coupled enzymes; GDH-TPI coupled enzyme counterscreen, NADH absorbance; inhibition, % at 4.8 µM; 1.2% of 360,000 active; AID 588335
# CCHF vOTU inh-1 = CCHFV vOTU protease inhibition. Pep-AMC fluorescence. inhibition, % at 11.5 µM. 0.55% of 370,000 active
# CCHF vOTU inh-2 = CCHFV vOTU protease inhibition, confirmation; shares compounds with CCHF vOTU inh-1; Recombinant CCHFV vOTU, Pep-AMC fluorescence; inhibition, % at 11.5 µM; 17% of 1,900 active; AID 686976
# A number is an active result; i = inactive; ? = inconclusive; nt = no result shown. Only some compounds are listed: those with a hit (about 4.2% of all), similar ones and a draw of the others. Cut-off read from the data, not from the text of the source, unless noted: active = inhibition above about 30%; inactive = the rest.
SMILES,FBA Mtb inh,Mtb betalactam,RecA splice inh,GDH-TPI counter,CCHF vOTU inh-1,CCHF vOTU inh-2
COc1ccc(N2CC(C(=O)Nc3nnc(C4CCCCC4)s3)CC2=O)cc1 (stereo unspecified),i,i,i,i,30,i
O=C(COc1ccc2c3c(c(=O)oc2c1)CCC3)N1CCN(c2ccc(F)cc2)CC1,i,i,i,i,i,nt
CCCc1sc(N)nc1-c1ccc(C)cc1,i,i,i,i,33,i
O=C(O)c1ccc(NC2=C(N3CCOCC3)C(=O)c3ccccc3C2=O)cc1,i,i,i,i,57,i
COc1ccc(C(=O)N(Cc2ccco2)Cc2cccs2)c(O)c1,i,i,i,i,34,i
Nn1c(SCc2cccc3ccccc23)nnc1-c1n[nH]c2c1CCC2,nt,nt,nt,nt,i,nt
COC(=O)[C@]12C[C@H](CC(=O)N3CCC(c4ccccc4)CC3)C(=O)N(Cc3ccc(Cl)cc3Cl)C1=C[C@H](C1CCCC1)O[C@@H]2C,nt,nt,nt,nt,i,nt
O=C(COc1ccccc1O)NCCN1CCOCC1,i,i,i,i,i,nt
COc1ccccc1Oc1c(C)oc2c(CN3CCN(CCO)CC3)c(O)ccc2c1=O,nt,i,i,nt,i,nt
CCOC(=O)C1=CCC(c2cc3ccc(OC)cc3n2C(=O)OC(C)(C)C)NC1 (stereo unspecified),nt,nt,nt,nt,34.4,i
Cc1ccc(NC2=C(N3CCOCC3)C(=O)c3ccccc3C2=O)cc1,i,i,41,i,108,101
COc1cc(Cl)c(C)cc1NC(=O)CN1C(=O)C2CCCCC2C1=O (stereo unspecified),i,i,nt,i,31.9,i
CC(C)(C)c1ccc(C(=O)N2CCOC23CCCCC3)cc1,i,nt,nt,nt,34,i
O=C(Nc1cccc(-c2cnc3ccccc3n2)c1)c1ccco1,i,i,i,i,i,nt
COC(=O)c1cc(-c2cc3ccccc3o2)c(=O)n2c1CCC2,nt,nt,nt,nt,i,nt
C=CC[C@@H](CC(=O)N(CCO)Cc1ccccc1)C(=O)N[C@@H](COC(=O)[C@@H](CC=C)CC(=O)OC(C)(C)C)Cc1c[nH]c2ccccc12,i,i,nt,i,40,i
CCCCC(CC)C(=O)Oc1ccc(O)c(C(C)(C)C)c1 (stereo unspecified),i,i,i,i,31.2,i
CC1(C)Nc2cccc3cccc(c23)N1,i,nt,nt,i,33,i
O=C(CSc1nnc(-c2cccs2)o1)c1ccc2c(c1)OCO2,nt,nt,nt,nt,i,nt
COc1ccc(C(C(=O)N(C)C2CCCC2)N(Cc2ccc(F)cc2)C(=O)c2csc(-c3ccccc3)n2)cc1OC (stereo unspecified),nt,nt,nt,nt,i,nt
CC1CCN(C(=O)c2ccc(CNS(=O)(=O)c3ccc(C(C)(C)C)cc3)cc2)CC1,i,i,nt,i,33,i
O=C(CN1CCN(c2nc(-c3ccccc3)cs2)CC1)Nc1ccc(Cl)c(Cl)c1,nt,nt,nt,nt,i,nt
COc1cc(/C=N/Nc2ccc(S(N)(=O)=O)cc2)cc(OC)c1OC,i,i,i,i,30,i
Cc1oc2c(c1C(=O)O)C(=O)c1ccccc1C2=O,i,i,67.7,i,67.5,78.0
COc1cc(C(=O)C(O)c2ccc(O)c(OC)c2)ccc1O (stereo unspecified),i,nt,nt,i,i,nt
SMILES,FBA Mtb inh,Mtb betalactam,RecA splice inh,GDH-TPI counter,CCHF vOTU inh-1,CCHF vOTU inh-2
CC1(C)CC(=O)C=C(Nc2ccc(Br)cn2)C1,i,i,i,i,31,i
Cc1cnc(C=NNC(N)=S)c2cccc(N)c12,i,nt,nt,i,45,73
Cc1ccc(/C=C/C(=O)Nc2cc(=O)n(C)c(=O)n2C)o1,i,i,i,i,i,nt
CN(C(=O)COC(=O)c1cnc(Cl)c(Cl)c1)C1CCS(=O)(=O)C1 (stereo unspecified),i,i,i,i,i,nt
Cc1nc(N2CCOCC2)nc(N2CCCCC2)c1[N+](=O)[O-],i,i,i,i,43.7,i
COc1cc2c(c(OC)c1OC)[C@@]1(c3ccccc3)CCCC[C@H]1[C@@H]2NC(=O)C(F)(F)F,nt,nt,nt,nt,i,nt
CCOC(=O)C1=C(Cc2ccc(C)cc2)C(=O)c2ccccc2C1=O,nt,i,60.6,nt,96.0,i
N#CCCN(C(=O)COC(=O)CCc1c[nH]c2ccccc12)c1ccccc1,i,i,i,i,36,i
CSc1ccc(-c2ccco2)nn1,i,i,i,i,i,nt
COC(=O)[C@]12C[C@H](CC(=O)NCc3cccc(C(F)(F)F)c3)C(=O)N(Cc3ccc(Cl)cc3Cl)C1=C[C@H](C(C)(C)C)O[C@@H]2C,nt,nt,nt,nt,32,i
CN1Cc2nnn(Cc3ccccc3)c2-c2cc(N3CCCCC3)ccc2S1(=O)=O,nt,nt,nt,nt,i,nt
Cc1ccc2nsnc2c1NC(=S)NC(=O)c1ccco1,i,i,i,i,59,i
CCc1ccc(-n2c(O)c(/C=N/N3CCCCC3c3cccnc3)c(=O)[nH]c2=O)cc1 (stereo unspecified),i,i,i,i,i,nt
CCCN(CC(=O)Nc1cccc(Br)c1)CC(=O)Nc1ccc(F)c(F)c1F,i,i,i,i,37,i
COc1ccc2nc(C)cc(N/N=C/c3ccccc3)c2c1,i,i,nt,i,nt,nt
O=C(NCCc1ccccc1Cl)[C@@H]1CCCN1C(=O)[C@@H](NS(=O)(=O)c1ccc(F)cc1F)C1CCCCC1,nt,nt,nt,nt,34,i
CCCCNC(=O)c1cc2c(=O)n(CC)c3ccccc3c2s1,i,i,i,i,i,nt
CC1=C(C(=O)Nc2ccc([N+](=O)[O-])cc2)C(c2cccc(C(F)(F)F)c2)NC(=S)N1c1ccccc1 (stereo unspecified),i,i,i,i,31,i
Cc1ccc(N2C(=O)[C@@H]3[C@H](C2=O)C2c4ccccc4C=CN2[C@@H]3C(=O)c2ccco2)cc1 (stereo partly specified),i,nt,nt,i,77.7,101.3
Cc1ccc([N+](=O)[O-])cc1N(CC(=O)Nc1ccc(S(=O)(=O)Nc2cccc(C(F)(F)F)c2)cc1)S(C)(=O)=O,i,i,i,i,30,i
FC(F)(F)c1cc(CO[C@@H]2CCCN[C@@H]2c2ccccc2)cc(C(F)(F)F)c1,i,i,nt,i,33,i
CCOc1ccc(-n2c(COc3ccccc3)nnc2SCc2nc3ccccc3[nH]2)cc1,nt,nt,nt,nt,i,nt
CCN(CC)C(=O)CC[C@@H]1CC[C@]2(CCCN(S(C)(=O)=O)C2)O1,nt,nt,nt,nt,i,nt
CCCc1cc(=O)oc2c(C)c(OCC(=O)NCCN3CCOCC3)ccc12,i,i,i,i,i,nt
CC1(C(=O)Nc2cccc(OC(F)(F)F)c2)Cc2c(-c3ccc4c(c3)OCO4)ccnc2O1 (stereo unspecified),i,nt,nt,i,31,i
